Source: PubChem BioAssay (NCI)
About 83,000 compounds went through this panel and 20% of them were active in at least one assay; those are over-represented in the sample as a whole.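 Each cell line was grown in a 96-well plate and treated with one concentration of compound for 48 hours. Values below 10 were considered active.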 Active and inactive are the calls of the source.

Key:
Assay in all cases: NCI-60 one-dose screen, 48 h (100 = growth as untreated, 0 = no growth, -100 = all killed)
Settings in all cases: 10 µM unless noted
HCT-15 colon = test system: HCT-15 colon
HT29 colon = test system: HT29 colon
SNB-75 CNS = test system: SNB-75 CNS
SNB-19 CNS = test system: SNB-19 CNS
U251 CNS = test system: U251 CNS
PC-3 prostate = test system: PC-3 prostate
SK-MEL-5 melanoma = test system: SK-MEL-5 melanoma
UACC-62 melanoma = test system: UACC-62 melanoma
LOX IMVI melanoma = test system: LOX IMVI melanoma
SK-MEL-28 melanoma = test system: SK-MEL-28 melanoma
SK-MEL-2 melanoma = test system: SK-MEL-2 melanoma
EKVX NSCLC = test system: EKVX NSCLC
SN12C renal = test system: SN12C renal
TK-10 renal = test system: TK-10 renal
ACHN renal = test system: ACHN renal
CAKI-1 renal = test system: CAKI-1 renal
A498 renal = test system: A498 renal
CCRF-CEM leukemia = test system: CCRF-CEM leukemia
MOLT-4 leukemia = test system: MOLT-4 leukemia
UO-31 renal = test system: UO-31 renal

Measured: growth

O=C(/C=C/c1ccc([N+](=O)[O-])cc1)c1cccc(Nc2nc(Nc3ccccc3)nc(Nc3ccccc3)n2)c1
inactive: HCT-15 colon 68.6% | HT29 colon 68.2% | SNB-75 CNS 52.4% | SNB-19 CNS 93.7% | U251 CNS 58% | PC-3 prostate 62.1% | SK-MEL-5 melanoma 62.8% | UACC-62 melanoma 82.7% | LOX IMVI melanoma 67.9% | SK-MEL-28 melanoma 88.3% | SK-MEL-2 melanoma 37.5% | EKVX NSCLC 65.1% | SN12C renal 89.1% | TK-10 renal 66.3% | ACHN renal 80% | CAKI-1 renal 72.5% | A498 renal 70% | CCRF-CEM leukemia 46.2% | MOLT-4 leukemia 46.4%

Cc1[nH]c(C(=O)Nc2ccccc2OC2CCNC2)c(Cl)c1Cl (centres undefined)
inactive: HCT-15 colon 77.7% | HT29 colon 77.8% | SNB-75 CNS 65.2% | SNB-19 CNS 85.3% | U251 CNS 64.4% | PC-3 prostate 80.2% | SK-MEL-5 melanoma 85.8% | UACC-62 melanoma 68.1% | LOX IMVI melanoma 30.7% | SK-MEL-28 melanoma 106% | SK-MEL-2 melanoma 96.5% | EKVX NSCLC 70.3% | SN12C renal 78.2% | ACHN renal 42.8% | CAKI-1 renal 76% | A498 renal 70.7% | MOLT-4 leukemia 87.8%

Cc1ccccc1NC(=O)c1sc2nc3c(cc2c1N)CCCC3
inactive: HCT-15 colon 25% | SNB-75 CNS 37.8% | SNB-19 CNS 30.9% | U251 CNS 23% | PC-3 prostate 29.9% | SK-MEL-5 melanoma 20.5% | UACC-62 melanoma 27.6% | LOX IMVI melanoma 40.5% | SK-MEL-28 melanoma 75.1% | SK-MEL-2 melanoma 26.4% | EKVX NSCLC 45.8% | SN12C renal 37.3% | TK-10 renal 57.5% | ACHN renal 51.2% | CAKI-1 renal 51% | MOLT-4 leukemia 27.4%
active: HT29 colon 7.53% | A498 renal -3.82%

COc1cc(-c2ccc(-c3ccc(C(=N)N)s3)s2)cc(OC)c1OC
inactive: HCT-15 colon 13.6% | SNB-75 CNS 75.5% | SNB-19 CNS 47.6% | PC-3 prostate 47.1% | SK-MEL-5 melanoma 23.2% | UACC-62 melanoma 81.3% | SK-MEL-2 melanoma 70% | EKVX NSCLC 74.4% | SN12C renal 60% | UO-31 renal 67.1% | CAKI-1 renal 41.7% | A498 renal 84.5%
active: HT29 colon 4.42% | U251 CNS 1.13% | LOX IMVI melanoma -63.3% | SK-MEL-28 melanoma 7.05% | ACHN renal 2.6% | CCRF-CEM leukemia -7.27% | MOLT-4 leukemia 4.68%

CCOc1ccc(-c2cc(C3(S(=O)(=O)c4ccc(C)cc4)CC=CC3)on2)cc1
inactive: HCT-15 colon 75.3% | HT29 colon 77.7% | SNB-75 CNS 97.3% | SNB-19 CNS 95.4% | U251 CNS 89.4% | PC-3 prostate 75.2% | SK-MEL-5 melanoma 69.8% | UACC-62 melanoma 66.7% | LOX IMVI melanoma 91.1% | SK-MEL-28 melanoma 115% | SK-MEL-2 melanoma 90.3% | EKVX NSCLC 68.8% | SN12C renal 87% | UO-31 renal 81.4% | ACHN renal 86.8% | CAKI-1 renal 83.2% | A498 renal 72.1% | CCRF-CEM leukemia 76.6% | MOLT-4 leukemia 76.8%

CC(C)(C)[C@H](OCc1cn([C@H]2C[C@@H](O)[C@@H](CO)O2)c(=O)[nH]c1=O)c1ccc(C#Cc2ccccc2)cc1[N+](=O)[O-]
inactive: HCT-15 colon 69.8% | HT29 colon 62.3% | SNB-75 CNS 67% | SNB-19 CNS 82.4% | U251 CNS 68.9% | PC-3 prostate 19.3% | SK-MEL-5 melanoma 75.4% | UACC-62 melanoma 66.9% | LOX IMVI melanoma 84.7% | SK-MEL-28 melanoma 101% | SK-MEL-2 melanoma 81.3% | EKVX NSCLC 67.4% | UO-31 renal 72% | TK-10 renal 61.7% | ACHN renal 77.4% | CAKI-1 renal 79.3% | A498 renal 95% | CCRF-CEM leukemia 72.2% | MOLT-4 leukemia 57.6%

COc1cc(OC)cc(C(=O)Nc2cnc(Nc3ccc(N4CCOCC4)nc3)nc2Oc2ccc(C(F)(F)F)cc2)c1
active: SNB-75 CNS -14.5%
inactive: HCT-15 colon 75.4% | HT29 colon 46.8% | SNB-19 CNS 44.1% | U251 CNS 65.6% | PC-3 prostate 71.4% | SK-MEL-5 melanoma 93% | UACC-62 melanoma 76.3% | LOX IMVI melanoma 69.7% | SK-MEL-28 melanoma 98.9% | SK-MEL-2 melanoma 94.6% | EKVX NSCLC 90.2% | SN12C renal 43.6% | UO-31 renal 58.1% | ACHN renal 66.4% | CAKI-1 renal 59.7% | CCRF-CEM leukemia 86% | MOLT-4 leukemia 80.7%

CCOC(=O)CCC(=O)P(=O)(O)O
inactive: HCT-15 colon 108% | HT29 colon 95.9% | SNB-75 CNS 146% | SNB-19 CNS 92.6% | U251 CNS 102% | PC-3 prostate 62.8% | SK-MEL-5 melanoma 104% | UACC-62 melanoma 96.6% | LOX IMVI melanoma 104% | SK-MEL-28 melanoma 93.6% | SK-MEL-2 melanoma 104% | EKVX NSCLC 106% | SN12C renal 108% | TK-10 renal 99.3% | ACHN renal 91.6% | CAKI-1 renal 137% | A498 renal 107% | CCRF-CEM leukemia 75.1% | MOLT-4 leukemia 62.6%

COC(=O)c1c(C)nc(C)c2c1C(=O)C(Br)=C(NCCN1CCOCC1)C2=O
inactive: HCT-15 colon 87.9% | HT29 colon 68.2% | SNB-75 CNS 119% | SNB-19 CNS 101% | U251 CNS 101% | PC-3 prostate 86.3% | SK-MEL-5 melanoma 70.8% | UACC-62 melanoma 55.6% | LOX IMVI melanoma 82.8% | SK-MEL-28 melanoma 113% | SK-MEL-2 melanoma 99.4% | EKVX NSCLC 100% | SN12C renal 89.5% | UO-31 renal 86.5% | ACHN renal 97.9% | CAKI-1 renal 91.4% | CCRF-CEM leukemia 97.3% | MOLT-4 leukemia 99.3%

NCCNc1ccc([N+](=O)[O-])cc1
inactive: HCT-15 colon 108% | HT29 colon 101% | SNB-75 CNS 96.2% | SNB-19 CNS 101% | U251 CNS 102% | PC-3 prostate 105% | SK-MEL-5 melanoma 118% | UACC-62 melanoma 106% | LOX IMVI melanoma 105% | SK-MEL-28 melanoma 108% | SK-MEL-2 melanoma 97.2% | EKVX NSCLC 137% | UO-31 renal 87.1% | TK-10 renal 96.2% | ACHN renal 108% | CAKI-1 renal 113% | A498 renal 106% | CCRF-CEM leukemia 94.5% | MOLT-4 leukemia 96.2%

C=C(C)[C@@H]1CC[C@]2(COCCCNCCCN)CC[C@]3(C)[C@H](CC[C@@H]4[C@@]5(C)CC[C@H](OCCCN)C(C)(C)[C@@H]5CC[C@]43C)[C@@H]12
inactive: SNB-75 CNS 10.1% | SK-MEL-5 melanoma 67.2% | SK-MEL-28 melanoma 16.1% | SK-MEL-2 melanoma 92.6% | EKVX NSCLC 47.6% | CAKI-1 renal 51.9% | A498 renal 90.3%
active: HCT-15 colon -88.4% | HT29 colon -79.7% | SNB-19 CNS -78.3% | U251 CNS -94.3% | PC-3 prostate -10% | UACC-62 melanoma -88.1% | LOX IMVI melanoma -93.8% | SN12C renal -83.1% | TK-10 renal -10.4% | ACHN renal -72.4% | CCRF-CEM leukemia -37.8% | MOLT-4 leukemia -15.6%

CCOC(=O)c1c(Nc2nc3ccccc3s2)sc2c1CCC(=O)C2
inactive: HCT-15 colon 45.1% | HT29 colon 55.4% | SNB-75 CNS 74.8% | SNB-19 CNS 45.8% | U251 CNS 20.5% | PC-3 prostate 22.2% | SK-MEL-5 melanoma 61.2% | UACC-62 melanoma 43.1% | LOX IMVI melanoma 40.1% | SK-MEL-28 melanoma 108% | SK-MEL-2 melanoma 103% | EKVX NSCLC 42.8% | SN12C renal 36.8% | TK-10 renal 29.1% | ACHN renal 29.9% | CAKI-1 renal 42.8% | A498 renal 59.1% | CCRF-CEM leukemia 16.9% | MOLT-4 leukemia 20.8%

C=C1C(=O)O[C@H]2[C@H]1CC/C(CNC(=O)/C=C/c1cc(OC)c(OC)c(OC)c1)=C\CC[C@@]1(C)O[C@@H]21
inactive: SNB-75 CNS 46.9% | SNB-19 CNS 46.9% | U251 CNS 25.9% | PC-3 prostate 37.1% | SK-MEL-5 melanoma 20.6% | EKVX NSCLC 25.3% | CAKI-1 renal 33.9%
active: HCT-15 colon 1.96% | HT29 colon -66.4% | UACC-62 melanoma -36.3% | LOX IMVI melanoma -88% | SK-MEL-28 melanoma -32.7% | SK-MEL-2 melanoma 3.52% | UO-31 renal -38.2% | TK-10 renal -86.5% | ACHN renal -79.6% | A498 renal -9.24% | CCRF-CEM leukemia -10.6% | MOLT-4 leukemia -26.6%

CCOC(=O)c1c(NC(=S)Nc2ccc([N+](=O)[O-])cc2)sc2c1CCCCC2
inactive: HCT-15 colon 66.6% | HT29 colon 105% | SNB-75 CNS 86.6% | SNB-19 CNS 82.2% | U251 CNS 76.6% | PC-3 prostate 43.6% | SK-MEL-5 melanoma 42.6% | UACC-62 melanoma 47.8% | LOX IMVI melanoma 84.4% | SK-MEL-28 melanoma 85.5% | SK-MEL-2 melanoma 66.6% | EKVX NSCLC 79.2% | SN12C renal 55.7% | TK-10 renal 85.9% | ACHN renal 84.6% | CAKI-1 renal 79.1% | A498 renal 49.8% | CCRF-CEM leukemia 64% | MOLT-4 leukemia 72.9%

O=C1CC2C=CCN2C=C1NC(=O)c1ccccc1 (centres undefined)
inactive: HCT-15 colon 100% | HT29 colon 97.9% | SNB-75 CNS 96.8% | SNB-19 CNS 108% | U251 CNS 97.2% | PC-3 prostate 99.7% | SK-MEL-5 melanoma 100% | UACC-62 melanoma 109% | LOX IMVI melanoma 99.3% | SK-MEL-28 melanoma 103% | SK-MEL-2 melanoma 118% | SN12C renal 99.5% | UO-31 renal 98.2% | TK-10 renal 93.5% | ACHN renal 104% | CAKI-1 renal 101% | A498 renal 102% | CCRF-CEM leukemia 109% | MOLT-4 leukemia 96.3%

O=C(O)/C=C/c1cn(-c2ccccc2)nc1-c1ccc(F)cc1
inactive: HCT-15 colon 101% | HT29 colon 107% | SNB-75 CNS 87.9% | SNB-19 CNS 92.2% | U251 CNS 96.2% | PC-3 prostate 84.4% | SK-MEL-5 melanoma 93.9% | UACC-62 melanoma 88.3% | LOX IMVI melanoma 95.2% | SK-MEL-28 melanoma 104% | SK-MEL-2 melanoma 106% | EKVX NSCLC 97.2% | UO-31 renal 60.7% | TK-10 renal 103% | ACHN renal 92% | CAKI-1 renal 88.9% | A498 renal 76.1% | CCRF-CEM leukemia 86.4% | MOLT-4 leukemia 109%
